Results taken from ChEMBL document CHEMBL2218924, “A broad activity screen in support of a chemogenomic map for kinase signalling research and drug discovery” (Biochem J, 2013).

How the values were obtained:
[1] = molecular target: T1, Ephrin type-A receptor 3 (Homo sapiens) (UniProt P29320); details: at 10 µM
T1 sequence (whole entry): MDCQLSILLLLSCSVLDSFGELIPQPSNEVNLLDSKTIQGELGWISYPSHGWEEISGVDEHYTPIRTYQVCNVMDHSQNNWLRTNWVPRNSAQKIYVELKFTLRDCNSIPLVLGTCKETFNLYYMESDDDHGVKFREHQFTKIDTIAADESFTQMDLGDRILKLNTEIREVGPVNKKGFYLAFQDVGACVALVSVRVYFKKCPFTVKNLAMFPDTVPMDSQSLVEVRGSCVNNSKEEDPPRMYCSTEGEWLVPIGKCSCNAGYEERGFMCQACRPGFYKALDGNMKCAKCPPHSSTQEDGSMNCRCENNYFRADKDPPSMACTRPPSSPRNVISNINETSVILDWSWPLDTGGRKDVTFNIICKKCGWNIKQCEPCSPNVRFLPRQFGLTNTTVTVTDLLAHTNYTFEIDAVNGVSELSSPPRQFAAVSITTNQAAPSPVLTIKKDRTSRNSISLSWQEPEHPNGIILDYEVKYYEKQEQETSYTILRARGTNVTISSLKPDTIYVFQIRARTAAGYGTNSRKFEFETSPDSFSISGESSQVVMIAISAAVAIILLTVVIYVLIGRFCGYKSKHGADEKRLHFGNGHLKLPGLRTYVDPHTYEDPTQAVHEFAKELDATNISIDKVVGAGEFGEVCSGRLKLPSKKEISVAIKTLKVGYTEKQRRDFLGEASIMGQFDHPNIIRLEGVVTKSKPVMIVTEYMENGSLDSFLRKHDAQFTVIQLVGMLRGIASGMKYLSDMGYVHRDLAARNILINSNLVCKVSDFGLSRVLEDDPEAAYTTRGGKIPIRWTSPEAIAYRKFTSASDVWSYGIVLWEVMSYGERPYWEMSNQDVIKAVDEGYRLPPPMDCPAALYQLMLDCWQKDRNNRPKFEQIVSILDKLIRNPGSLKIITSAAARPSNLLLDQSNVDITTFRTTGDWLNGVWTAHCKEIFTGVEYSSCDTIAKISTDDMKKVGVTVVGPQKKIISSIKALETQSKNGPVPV

[2] = molecular target: Ephrin type-A receptor 4 (Homo sapiens) (UniProt P54764); details: at 1 µM
[3] = molecular target: Ephrin type-A receptor 4 (Homo sapiens) (UniProt P54764); details: at 10 µM
[4] = molecular target: Ephrin type-A receptor 5 (Homo sapiens) (UniProt P54756); details: at 1 µM
[5] = molecular target: Ephrin type-A receptor 5 (Homo sapiens) (UniProt P54756); details: at 10 µM
[6] = molecular target: Ephrin type-A receptor 7 (Homo sapiens) (UniProt Q15375); details: at 1 µM
[7] = molecular target: Ephrin type-A receptor 7 (Homo sapiens) (UniProt Q15375); details: at 10 µM
[8] = molecular target: T2, Ephrin type-A receptor 8 (Homo sapiens) (UniProt P29322); details: at 1 µM
T2 sequence (whole entry): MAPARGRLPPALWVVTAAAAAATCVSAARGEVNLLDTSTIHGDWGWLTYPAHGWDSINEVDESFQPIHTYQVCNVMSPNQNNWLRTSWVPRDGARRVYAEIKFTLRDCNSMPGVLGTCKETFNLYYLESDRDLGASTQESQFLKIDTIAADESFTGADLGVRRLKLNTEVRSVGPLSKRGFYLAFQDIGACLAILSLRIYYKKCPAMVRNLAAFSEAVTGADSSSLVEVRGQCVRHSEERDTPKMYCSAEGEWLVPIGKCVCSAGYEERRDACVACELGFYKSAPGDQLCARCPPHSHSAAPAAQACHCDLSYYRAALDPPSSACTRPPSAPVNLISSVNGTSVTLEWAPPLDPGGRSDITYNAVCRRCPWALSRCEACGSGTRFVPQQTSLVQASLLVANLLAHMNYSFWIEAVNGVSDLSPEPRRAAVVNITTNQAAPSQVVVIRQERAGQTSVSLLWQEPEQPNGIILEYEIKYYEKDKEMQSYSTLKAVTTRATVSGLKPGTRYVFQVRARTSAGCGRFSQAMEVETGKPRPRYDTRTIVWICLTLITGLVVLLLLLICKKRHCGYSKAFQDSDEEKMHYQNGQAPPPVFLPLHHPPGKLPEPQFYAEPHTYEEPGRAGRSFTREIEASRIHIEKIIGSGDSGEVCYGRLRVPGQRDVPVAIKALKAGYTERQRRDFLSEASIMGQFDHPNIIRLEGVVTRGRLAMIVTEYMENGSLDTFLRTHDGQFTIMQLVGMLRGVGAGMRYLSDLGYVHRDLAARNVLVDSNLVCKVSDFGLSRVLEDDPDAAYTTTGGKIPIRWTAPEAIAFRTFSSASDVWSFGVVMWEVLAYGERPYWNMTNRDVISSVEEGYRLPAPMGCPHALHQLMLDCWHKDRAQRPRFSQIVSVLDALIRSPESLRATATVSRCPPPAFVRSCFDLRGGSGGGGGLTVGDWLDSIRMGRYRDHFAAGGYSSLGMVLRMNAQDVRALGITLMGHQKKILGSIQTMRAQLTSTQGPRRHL

[9] = molecular target: T2, Ephrin type-A receptor 8 (Homo sapiens); details: at 10 µM
[10] = molecular target: T3, Ephrin type-B receptor 1 (Homo sapiens) (UniProt P54762); details: at 1 µM
T3 sequence (whole entry): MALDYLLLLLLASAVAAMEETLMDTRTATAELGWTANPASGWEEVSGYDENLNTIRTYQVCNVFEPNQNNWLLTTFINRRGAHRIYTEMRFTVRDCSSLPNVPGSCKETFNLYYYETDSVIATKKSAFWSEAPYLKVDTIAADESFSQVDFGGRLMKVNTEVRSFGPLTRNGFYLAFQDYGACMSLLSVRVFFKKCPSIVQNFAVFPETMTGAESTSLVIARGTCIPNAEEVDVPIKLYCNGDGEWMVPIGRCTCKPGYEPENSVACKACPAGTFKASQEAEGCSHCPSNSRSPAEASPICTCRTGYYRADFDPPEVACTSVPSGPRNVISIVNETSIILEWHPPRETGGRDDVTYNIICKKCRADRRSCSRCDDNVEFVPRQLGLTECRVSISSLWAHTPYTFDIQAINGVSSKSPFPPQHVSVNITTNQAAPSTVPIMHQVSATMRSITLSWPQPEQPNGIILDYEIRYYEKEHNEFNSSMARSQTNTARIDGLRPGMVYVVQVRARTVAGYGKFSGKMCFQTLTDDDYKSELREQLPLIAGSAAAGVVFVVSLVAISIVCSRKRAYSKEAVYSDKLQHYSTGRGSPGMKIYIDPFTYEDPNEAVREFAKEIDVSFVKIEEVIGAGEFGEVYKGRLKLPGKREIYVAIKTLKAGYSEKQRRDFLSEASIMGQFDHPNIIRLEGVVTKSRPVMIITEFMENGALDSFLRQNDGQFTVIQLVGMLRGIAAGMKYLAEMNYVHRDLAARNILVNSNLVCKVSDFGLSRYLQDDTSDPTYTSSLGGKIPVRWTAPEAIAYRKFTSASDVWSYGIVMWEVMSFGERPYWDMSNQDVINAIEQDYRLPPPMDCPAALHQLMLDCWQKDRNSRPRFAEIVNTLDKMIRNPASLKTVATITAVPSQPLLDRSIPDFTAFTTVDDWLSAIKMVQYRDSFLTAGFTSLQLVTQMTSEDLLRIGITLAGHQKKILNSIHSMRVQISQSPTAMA

Sequence of Ephrin type-A receptor 4 (Homo sapiens) (P54764 whole entry): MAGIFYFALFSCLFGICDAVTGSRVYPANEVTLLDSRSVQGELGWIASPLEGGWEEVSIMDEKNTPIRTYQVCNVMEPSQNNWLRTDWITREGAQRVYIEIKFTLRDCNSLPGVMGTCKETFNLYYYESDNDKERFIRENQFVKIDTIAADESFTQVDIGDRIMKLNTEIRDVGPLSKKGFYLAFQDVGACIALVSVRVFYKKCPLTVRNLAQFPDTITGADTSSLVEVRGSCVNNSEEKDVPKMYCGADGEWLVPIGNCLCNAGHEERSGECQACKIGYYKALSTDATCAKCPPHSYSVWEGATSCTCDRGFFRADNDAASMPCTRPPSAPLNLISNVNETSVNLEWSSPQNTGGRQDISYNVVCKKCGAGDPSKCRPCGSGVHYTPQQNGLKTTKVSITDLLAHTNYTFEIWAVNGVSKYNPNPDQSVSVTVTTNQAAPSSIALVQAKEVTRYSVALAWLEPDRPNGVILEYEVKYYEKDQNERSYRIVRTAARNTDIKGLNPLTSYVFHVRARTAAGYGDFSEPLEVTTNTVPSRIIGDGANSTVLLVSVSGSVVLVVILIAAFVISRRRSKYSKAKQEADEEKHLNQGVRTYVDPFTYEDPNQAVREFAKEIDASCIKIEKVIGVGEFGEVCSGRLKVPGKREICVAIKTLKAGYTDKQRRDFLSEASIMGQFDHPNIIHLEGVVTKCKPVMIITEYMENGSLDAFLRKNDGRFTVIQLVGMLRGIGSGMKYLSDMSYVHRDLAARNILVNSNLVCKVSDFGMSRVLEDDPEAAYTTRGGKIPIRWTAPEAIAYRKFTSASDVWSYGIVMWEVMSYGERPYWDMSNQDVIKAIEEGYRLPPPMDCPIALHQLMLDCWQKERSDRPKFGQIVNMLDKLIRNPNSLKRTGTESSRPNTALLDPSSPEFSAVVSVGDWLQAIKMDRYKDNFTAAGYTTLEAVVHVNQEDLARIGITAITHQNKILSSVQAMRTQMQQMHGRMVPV
Sequence of Ephrin type-A receptor 5 (Homo sapiens) (P54756 whole entry): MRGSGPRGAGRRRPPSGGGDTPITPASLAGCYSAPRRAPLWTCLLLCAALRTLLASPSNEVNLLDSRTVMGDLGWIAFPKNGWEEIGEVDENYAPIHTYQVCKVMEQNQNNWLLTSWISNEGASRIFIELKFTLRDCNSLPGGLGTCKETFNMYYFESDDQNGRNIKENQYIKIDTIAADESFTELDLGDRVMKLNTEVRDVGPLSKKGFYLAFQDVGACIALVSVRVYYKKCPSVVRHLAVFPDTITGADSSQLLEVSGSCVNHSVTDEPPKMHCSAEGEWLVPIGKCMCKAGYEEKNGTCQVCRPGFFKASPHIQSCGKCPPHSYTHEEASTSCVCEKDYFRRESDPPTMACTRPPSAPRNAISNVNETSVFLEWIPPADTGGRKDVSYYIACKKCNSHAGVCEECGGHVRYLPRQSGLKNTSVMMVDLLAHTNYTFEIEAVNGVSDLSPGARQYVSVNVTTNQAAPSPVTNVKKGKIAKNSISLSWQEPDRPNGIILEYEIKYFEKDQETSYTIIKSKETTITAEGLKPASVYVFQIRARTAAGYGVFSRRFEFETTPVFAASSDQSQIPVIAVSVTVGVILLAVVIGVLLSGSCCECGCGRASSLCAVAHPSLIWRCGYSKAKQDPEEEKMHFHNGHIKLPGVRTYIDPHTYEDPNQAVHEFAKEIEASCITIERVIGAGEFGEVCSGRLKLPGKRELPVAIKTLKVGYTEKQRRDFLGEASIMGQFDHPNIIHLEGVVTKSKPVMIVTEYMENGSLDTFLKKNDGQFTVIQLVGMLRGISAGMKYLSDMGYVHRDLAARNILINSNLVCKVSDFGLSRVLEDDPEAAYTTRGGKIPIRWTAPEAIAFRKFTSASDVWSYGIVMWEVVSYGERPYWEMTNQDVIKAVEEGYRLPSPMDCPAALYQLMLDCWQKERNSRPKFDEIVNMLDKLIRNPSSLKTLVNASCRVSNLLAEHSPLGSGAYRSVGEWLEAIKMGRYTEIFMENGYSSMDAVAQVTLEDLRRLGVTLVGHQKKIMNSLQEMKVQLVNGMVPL
Sequence of Ephrin type-A receptor 7 (Homo sapiens) (Q15375 28-998 limits assumed): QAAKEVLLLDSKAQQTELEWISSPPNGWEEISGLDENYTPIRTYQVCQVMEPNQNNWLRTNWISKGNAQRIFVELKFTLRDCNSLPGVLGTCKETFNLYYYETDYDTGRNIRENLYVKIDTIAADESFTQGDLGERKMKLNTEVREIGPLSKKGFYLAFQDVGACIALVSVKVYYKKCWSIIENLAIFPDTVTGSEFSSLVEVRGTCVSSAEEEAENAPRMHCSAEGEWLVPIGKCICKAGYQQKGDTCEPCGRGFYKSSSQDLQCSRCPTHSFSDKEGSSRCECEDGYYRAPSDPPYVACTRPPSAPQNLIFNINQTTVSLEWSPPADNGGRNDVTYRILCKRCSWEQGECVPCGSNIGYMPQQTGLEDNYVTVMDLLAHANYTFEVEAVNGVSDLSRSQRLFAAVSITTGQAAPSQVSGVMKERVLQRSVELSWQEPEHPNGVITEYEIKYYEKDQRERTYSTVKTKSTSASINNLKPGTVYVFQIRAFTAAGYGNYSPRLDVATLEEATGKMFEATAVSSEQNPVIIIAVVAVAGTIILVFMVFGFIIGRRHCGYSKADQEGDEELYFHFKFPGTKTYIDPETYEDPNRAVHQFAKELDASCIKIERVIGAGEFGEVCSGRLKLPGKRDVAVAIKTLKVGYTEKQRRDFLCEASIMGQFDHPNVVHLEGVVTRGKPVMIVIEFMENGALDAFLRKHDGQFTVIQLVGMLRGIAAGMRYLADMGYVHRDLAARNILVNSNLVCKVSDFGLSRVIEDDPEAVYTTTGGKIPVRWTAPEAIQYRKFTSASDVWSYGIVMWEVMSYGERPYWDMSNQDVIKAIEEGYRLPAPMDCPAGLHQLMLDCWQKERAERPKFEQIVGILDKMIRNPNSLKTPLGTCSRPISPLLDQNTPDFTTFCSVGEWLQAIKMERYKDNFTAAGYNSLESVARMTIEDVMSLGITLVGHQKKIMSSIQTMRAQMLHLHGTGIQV

SMILES: COc1cc2ncnc(Nc3ccc(Oc4ccccc4)cc3)c2cc1OC
- residual activity [1]: 106%
- residual activity [2]: 107%
- residual activity [3]: 103%
- residual activity [4]: 130%
- residual activity [5]: 89%
- residual activity [6]: 102%
- residual activity [7]: 84%
- residual activity [8]: 91%
- residual activity [9]: 65%
- residual activity [10]: 110%
